PubChem BioAssay
“And” between values parts separate entries of the source, which are not always exact repeats. Equal entries are not always repeated.

Biological target: Calmodulin-1 (Homo sapiens) (UniProt P0DP23)
Assay: small molecules binding Ca-loaded calmodulin-1 – biochemical, small-molecule microarray, Cy5-labelled CALM1, plus calcium, artefact control for SMM control-protein annotation, profiling panel (AID 1112);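 also: score merges spot fluorescence with signal to noise from triplicate slides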
Conditions: Cy5-CALM1 binding fluorescence, higher = more signal

Row | Structure (SMILES) | composite z-score
1 | COC(=O)C1=C(C)N(Cc2ccccc2)C2=C3C(=O)CCC[C@@H]3[C@@](O)(C(=O)OC)C(=O)N2[C@@H]1c1ccccc1 | -0.361 and -0.0671
2 | CCCC[C@@H]1CN2[C@@H](CC[C@@H](C)[C@@H]2c2ccc(Br)cc2)C(=O)O1 | -0.242 and -0.217
3 | CCN1C(=O)[C@H]2[C@H]3[C@H](O)[C@H](O)CC(=NOC)[C@@H]3CC[C@H]2C1=O | -0.266
4 | CC(C)OC(=O)C=C1C[C@@H](c2cccc(C(F)(F)F)c2)O[C@@H](c2cccc(C(F)(F)F)c2)O1 | 0.831 and 0.224
5 | CC(C)=NO[C@@H](C)c1cc(-c2c(C)cc(C)cc2C)no1 | -0.264
6 | C=CCN(C(=O)C1N(CCOCCO)C(=O)C2C(C(=O)O)C3C=CC21O3)c1ccc(OC)cc1 (stereo not drawn) | 0.538 and -0.237
7 | C=CCN(C(=O)C(c1cccs1)N(CCOCCO)C(=O)/C=C\C(=O)O)c1ccc(OC)cc1 (stereo not drawn) | -0.0309 and 0.36
8 | C=CCN(Cc1ccccc1)C(=O)C(c1cccs1)N(C(=O)/C=C\C(=O)O)c1ccc(CCO)cc1 (stereo not drawn) | 0.204 and -0.257

Tested on: not listed separately
Assay: probe aWnt5a binding to arrayed compounds – biochemical, biotinylated probe, 635/667 nm fluorescence, primary screen (AID 1113);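 also: score merges 667 nm fluorescence intensity with signal-to-noise per printed feature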
Conditions: small-molecule microarray, higher = more signal

Row | Structure (SMILES) | composite z-score
9 | CC(CO)N1C(=O)[C@@H]2C3C(=O)OCCC=C[C@H]3OC23C=CCN(CCN2CCOCC2)C(=O)[C@@H]13 (stereo partly drawn) | -0.0981 and -0.13
10 | COC(=O)C1=C(C)N(Cc2ccccc2)C2=C(C(C)=O)[C@H](c3ccccc3)[C@@](O)(C(=O)OC)C(=O)N2[C@@H]1c1ccccc1 | -0.0944 and 0.0102
11 | CC(C)=NOC[C@@H](O)COCc1ccco1 | -0.172
12 | C[C@@H]1CC[C@H]2C(=O)NC[C@@H](O)CN2[C@H]1c1ccc(Br)cc1 | -0.0758 and -0.0405
13 | CCOC(=O)[C@@H]1CC2O[C@]23C[C@@H]1C(=O)N1CCC[C@@H]1[C@H]3O[Si](C)(C)C(C)(C)C (stereo partly drawn) | -0.251 and -0.124
14 | C[N+](C)(C)CCCCNC(=O)[C@H]1C[C@H]2C(=O)N[C@@H](CCCC[N+](C)(C)C)C(=O)N2[C@H]1c1ccc(O)cc1 | -0.0685 and -0.0643
15 | CC(C)[Si]1(C(C)C)OCc2cc(CCCc3cc4c(c(CCc5ccccc5)n3)[Si](C(C)C)(C(C)C)OC4)nc(CCc3ccccc3)c21 | -0.152 and -0.148
16 | COC(=O)C1=C(C)N(Cc2ccccc2)C2=C3C(=O)N(c4ccccc4)C(=O)[C@@H]3[C@@](O)(C(=O)OC)C(=O)N2[C@@H]1c1ccccc1 | -0.124 and -0.0405
17 | CO[C@H]1COC(=O)CC=C[C@H](C)[C@H](OC)COC(=O)[C@@H](C)COC(=O)CC=C[C@@H]1C | -0.0172 and -0.147
18 | C=CCN(C(=O)C1N(c2ccc(CCO)cc2)C(=O)C2C(C(=O)O)C3C=CC21O3)c1ccc(OC)cc1 (stereo not drawn) | -0.154 and -0.285
19 | COC(=O)[C@@]1(Cc2ccc(F)cc2)[C@H]2c3cc(C(=O)N4CCCC4)n(Cc4c(CO)[nH]cc(C)c4=O)c3C[C@H]2CN1C(=O)c1ccccc1 | 1.02 and 0.132
20 | CC(CO)N1C(=O)[C@@H]2C3C(=O)OCCC=C[C@H]3OC23C=CCN(c2ccc(Cl)cc2)C(=O)[C@@H]13 (stereo partly drawn) | -0.0346 and -0.152
21 | C=CCN(CCCC)C(=O)C(c1cccs1)N(C(=O)/C=C\C(=O)O)c1c(Cl)cccc1CO (stereo not drawn) | -0.328 and -0.303
22 | CCOC(=O)C[C@H]1[C@H](OC(=O)c2ccccc2-c2ccccc2)[C@@H](NC(=O)c2ccccc2)c2cc(OCCCO)ccc2N1C(=O)c1ccc2ccccc2n1 | 0.0324 and -0.108
23 | C=CCN(C(=O)C1N(c2c(Cl)cccc2CO)C(=O)C2C(C(=O)O)C3C=CC21O3)C(C)(C)C (stereo not drawn) | -0.334 and -0.28
24 | C#CCCCON=C1C[C@@H](O)[C@@H](O)[C@@H]2[C@@H]3C(=O)N(C4CCCCC4)C(=O)[C@@H]3CC[C@H]12 | 0.454
25 | C=CCN(CCCC)C(=O)C1N(c2ccc(CCO)cc2)C(=O)C2C(C(=O)O)C3C=CC21O3 (stereo not drawn) | -0.221 and -0.296
26 | C=CCN(C(=O)C1N(c2c(Cl)cccc2CO)C(=O)C2C(C(=O)O)C3C=CC21O3)c1ccc(OC)cc1 (stereo not drawn) | -0.355 and -0.242
27 | CON(C)C(=O)c1nnc2c3ccccc3n(S(=O)(=O)c3ccc(C)cc3)c2n1 | -0.0748 and -0.006
28 | CCCC[C@@H]1CN2[C@H](c3ccc(Br)cc3)[C@@H](C)CC[C@H]2C(=O)O1 | -0.232 and -0.104
29 | C=CCN(CCCCC)C(=O)C1N(c2ccc(CCO)cc2)C(=O)C2C(C(=O)O)C3C=CC21O3 (stereo not drawn) | -0.23 and -0.316
30 | C=CCN(Cc1ccccc1)C(=O)C1N(C(C)(C)CO)C(=O)C2C(C(=O)O)C3C=CC21O3 (stereo not drawn) | -0.202 and -0.224
31 | O=C1C[C@]2(c3ccc([N+](=O)[O-])cc3)C(=O)N(Cc3ccccc3)c3cc(CO)ccc3[C@H]2N1C1CCCCC1 | -0.0546 and -0.0556
32 | C=CCN(Cc1ccccc1)C(=O)C(c1cccs1)N(C(=O)/C=C\C(=O)O)c1c(Cl)cccc1CO (stereo not drawn) | -0.12 and -0.298
33 | CCOC(=O)c1ccc(NC(=O)O[C@H]2[C@H](OC(=O)Nc3ccccc3)[C@@H](OC(=O)Nc3ccccc3)[C@@H](OC)O[C@@H]2CO)cc1 | 0.0618 and 0.199
